Source: PubChem (National Center for Advancing Translational Sciences (NCATS))
G9a block = qHTS Assay for Inhibitors of Histone Lysine Methyltransferase G9a. Potency, µM (highest dose often 102 µM), for inactives: top-dose activity, negative = inhibition, most hits filed as inhibitors. G9a H3K9 monomethylation, AlphaScreen, 2 h. actives 8.8% (n = 350,000); further: on the % scale 0 is the no-effect control and ±100 the full control effect; nearly all actives have a fitted effect of over 75% in size
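Chemiluminescent proximity detection of H3K9 monomethylation, read after 10 min bead incubation in the dark. Reaction: 20 nM G9a, 500 nM biotin-H3K9 peptide, 20 uM SAM cofactor, 2 h, room temperature, following 15 min enzyme-compound preincubation.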
GLS inhibitor = qHTS for Inhibitors of Glutaminase (GLS); Glutaminase kidney isoform, mitochondrial (Homo sapiens), O94925; GLS enzymatic activity, qHTS titration; Potency, µM (series often up to 45.5 µM), for the others: top-dose activity change, negative = inhibition, usual class: inhibitors; actives 0.21% (n = 410,000); AID 624170, 2012; further: on the % scale 0 is the no-effect control and ±100 the full control effect
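Two-point fluorescence kinetic (t0, 30 min RT) for hKGA; glutamate detected via glutamate oxidase–HRP–Amplex Red. Substrate: 1 mM L-glutamine solution; buffer 45 mM KH2PO4, pH 8.2.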
HP1b binding inh = HTS for Inhibitors of HP1-beta Chromodomain Interactions with Methylated Histone Tails; Chromobox protein homolog 1 (Homo sapiens), P83916; AlphaScreen HP1-beta / biotin-H3K9me3 peptide binding; Potency, µM (doses to about 114 µM), without a hit: at the top dose activity change, negative = inhibition, actives largely listed as inhibitors; actives 0.56% (n = 390,000); AID 540317, 2011; further: nearly all actives have a fitted effect of over 70% in size
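HP1-beta protein (50 nM final) preincubated 30 min at room temperature with biotinylated H3(1-18)K9me3 peptide (50 nM) in PBS pH 7.4, 0.01% Tween-20, then compound added for 30 min. AlphaScreen streptavidin donor/nickel chelate acceptor beads (10 ug/mL final), 30 min dark, luminescence read.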
BAZ2B inh = qHTS Assay for Inhibitors of BAZ2B | actives 4.4% (n = 360,000) | Bromodomain adjacent to zinc finger domain protein 2B (Homo sapiens), Q9UIF8 | AlphaScreen BAZ2B-H3K14Ac peptide displacement | AID 504333, 2011 | Potency, µM (top dose mostly 114 µM), without a hit: at the top dose activity change, negative = inhibition, actives largely listed as inhibitors; further: on the % scale 0 is the no-effect control and ±100 the full control effect; nearly all actives have a fitted effect of over 60% in size
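AlphaScreen displacement of biotin-H3(5-23)K14Ac peptide (50 nM final) from BAZ2B (50 nM final) in PBS pH 7.4, 0.01% Tween-20; complex preformed 30 min RT, then compounds (top 110 uM) 30 min RT, beads 20 min dark.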
JMJD2A Tudor = qHTS Assay for Inhibitors of JMJD2A-Tudor Domain; AlphaScreen JMJD2A-Tudor / H3K4me3 peptide binding; Potency, µM (titrated, usually from 114 µM), for inactives: at the top dose activity change, negative = inhibition, most hits filed as inhibitors; actives 4.4% (n = 390,000); AID 504339, 2011; further: on the % scale 0 is the no-effect control and ±100 the full control effect; nearly all actives have a fitted effect of over 50% in size
The depositor's hits bear a star; ? = inconclusive; . = no result given; [ ] = another dose, or the depositor's remark. Sampled rows, rich in hits. Any-hit rate of the full collection: about 10%. The call rests on the fitted dose curve; in most records, active means well fitted curve in the direction sought with a large enough effect; inconclusive means small, poorly fitted or top-dose-only effect, or another doubt; inactive means no such curve, though single readings can be large; an effect the other way counts as inactive or inconclusive. Potency means the concentration at half of the fitted maximal effect.

SMILES | G9a block | GLS inhibitor | HP1b binding inh | BAZ2B inh | JMJD2A Tudor
NNc1nc(-c2ccccc2Cl)nc2ccccc12 | 22%[0.501 µM] | -10% | 23% | -14% | -36%
COc1ccccc1N1CCN(C(=O)[C@H](C)NS(=O)(=O)c2ccc3c(c2)OCCCO3)CC1 | . | 1% | 36% | . | -9%
N#Cc1ccc(C(=O)OCC(=O)N2CCCC2)cc1 | 45µM* | 5% | 12% | 3% | -7%
Cc1cc(/C=N/n2cnnc2)c(C)n1-c1ccc(Cl)cc1 | 14µM* | 7% | -9% | -39% | -30%
Cc1c(SCCO)c(=O)[nH]c2cc3c(cc12)OCO3 | 50µM* | 5% | 27% | -1% | -6%
O=C(Nc1cccc([N+](=O)[O-])c1)c1ccc2ccccc2c1O | 16µM* | -22% | 7% | -29% | -11%
CC1=C(C(=O)OCc2ccc(C)cc2)C(c2cccc(F)c2F)CC(=O)N1 (stereo not given) | 5%[59 µM] | -10% | 6% | -3% | -13%
CCN(CC(=O)Nc1cccc(OC)c1)CC(=O)Nc1ccc(C)cc1Cl | ? | 3% | -18% | 32µM* | 20µM*
O=C(/C=C/c1ccc(-c2ccccc2)cc1)NCc1cccnc1 | -4%[0.501 µM] | -3% | 31% | -14% | -9%
O=C(CSc1nnc(COc2ccccc2Cl)o1)NC(=O)NCc1ccco1 | 50µM* | 134% | ? | 40µM* | ?
Cc1ccc(NC(=O)COC(=O)C2(CC(=O)NC(C)(C)C)CCCC2)cc1C | . | 2% | 39% | . | -5%
O=C(Nc1nnc(C2CC2)s1)C1Cc2ccccc2CN1S(=O)(=O)c1cccs1 (stereo not given) | -6%[59 µM] | -1% | 31% | -4% | -15%
CC(NCCOc1ccccc1F)C(=O)Nc1ccc(S(N)(=O)=O)cc1 (stereo not given) | -4% | 1% | 28% | -8% | -15%
Cc1ccc(C)c(S(=O)(=O)c2c[nH]c(=S)[nH]c2=O)c1 | . | -28% | 15%[57 µM] | -17% | -4%
CCN1C(=O)C(O)(c2c[nH]c3ccccc23)c2cc(Br)ccc21 (stereo not given) | 1%[59 µM] | 3% | 23% | ? | -8%
O=C(Nc1ccc2nc(-c3ccco3)c(-c3ccco3)nc2c1)N1CCN(c2ccccn2)CC1 | 2.5µM* | -9% | 25µM* | ? | ?
CCn1c(SCC(=O)N2CCCCC2C)nnc1-c1ccco1 (stereo not given) | 35µM* | 0% | 19% | 4% | -13%
OCCCn1c(-c2ccccc2)n[nH]c1=S | 7.9µM* | -9% | 24% | -3% | 28µM*
NC(=O)Nc1ccc(C(=O)N2CCN(S(=O)(=O)Cc3ccccc3)CC2)cc1 | -1%[59 µM] | -1% | 33% | -5% | -14%
CC1=CC(c2ccc(Cl)cc2)n2nc(NC(=O)c3ccccc3)nc2N1 (stereo not given) | 14µM* | -18% | 54% | 56µM* | -30%
CN(C)c1ccc(/C=C/c2cccc[n+]2[O-])cc1 | 50µM* | 4% | 4% | -6% | -17%
COc1cc(-c2nnc(SCC(=O)NC3CCCC3)n2C)cc(OC)c1O | 79µM* | 7% | 51% | -8% | -2%
CC(=O)c1ccc(C(=O)N2CCc3c([nH]c4ccccc34)C2c2ccccn2)s1 (stereo not given) | ? | -7% | 3% | 35µM* | ?
Cc1nc(NCCCn2ccnc2)c2ccccc2n1 | -1%[59 µM] | 4% | 21% | -9% | 89µM*
OC1CCN(Cc2nc(Cc3ccccc3Cl)no2)CC1 | 13% | 6% | 33% | -1% | -12%
SMILES | G9a block | GLS inhibitor | HP1b binding inh | BAZ2B inh | JMJD2A Tudor
CCc1ccc2[nH]c(=O)c(CN(CC3CCCO3)C(=S)NCc3ccco3)cc2c1 (stereo not given) | . | 7% | -7% | ? | ?
C=CCNCCCCOc1ccc(OCc2ccccc2)cc1 | 10µM* | 3% | -22% | 50µM* | 35µM*
COc1ccccc1N1CCN(C(=O)c2ccc(Cl)c(S(=O)(=O)NCc3ccco3)c2)CC1 | -28%[59 µM] | 20% | 9% | -31% | -25%
COC(=O)c1c(NC(=O)CN2C(=O)c3ccccc3C2=O)sc(Cc2ccc3c(c2)OCO3)c1C | 50µM* | -10% | -8% | -6% | -2%
CC1(C)Cc2c(ccc3ccccc23)/C(=C/C(=O)N2CCCCC2)N1 | ? | 1% | -12% | 50µM* | -58%
CCOc1cc(C(=O)N2CCn3c4c(c5cc(C)ccc53)CCCC42)cc(OCC)c1OCC (stereo not given) | -2%[59 µM] | -4% | 7% | -14% | -13%
